Measurements taken from PubChem BioAssay (NCATS).
Records with an inconclusive call do not appear. Active and inactive are the calls of the source. The call rests on the fitted dose curve; in most records, active means well fitted curve in the direction sought with a large enough effect; inconclusive means small, poorly fitted or top-dose-only effect, or another doubt; inactive means no such curve, though single readings can be large; an effect the other way counts as inactive or inconclusive.

Columns and labels:
[1] = target: Cellular tumor antigen p53 (Homo sapiens) (UniProt P04637); assay: Primary qHTS for small molecule compounds that upregulate eGFP-tagged delta133p53alpha (in N-terminal) cells. (AID 2060322); conditions: NCI-H358 eGFP-delta133p53alpha fluorescence, 24 h; activation: stronger effect = higher value;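 further: cells pre-induced with doxycycline then dosed without doxycycline; series mostly up to about 56 µM; 0% = DMSO vehicle and 100% = reference activator; nearly all actives have a fitted effect of over 75% in size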
Procedure, shortened: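 NCI-H358 cells pre-induced 24 h with 10 ng/ml doxycycline for eGFP-delta133p53alpha, plated dox-free and exposed 24 h at 37C to titrated compounds. Fixed, Hoechst-stained; gated GFP peak intensity by laser scanning cytometry, normalized to DMSO (0%) and 57.5 uM 5-azacytidine (100%).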

[2] = target: Aldehyde dehydrogenase, mitochondrial (Homo sapiens) (UniProt P05091); assay: qHTS for Inhibitors of the Aldehyde Dehydrogenase Family (ALDH2) Primary screen (AID 2061308);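 further: plate controls were vehicle for no effect and reference inhibitor for full effect; nearly all actives have a fitted effect of over 55% in size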
[3] = target: Retinaldehyde dehydrogenase 3 (Homo sapiens) (UniProt P47895); assay: qHTS for Inhibitors of the Aldehyde Dehydrogenase Family (ALDH1A3) Primary screen (AID 2061315);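 further: plate controls were DMSO vehicle for no effect and reference inhibitor for full effect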

Chain of Cellular tumor antigen p53 (Homo sapiens) (P04637 whole entry, looked up): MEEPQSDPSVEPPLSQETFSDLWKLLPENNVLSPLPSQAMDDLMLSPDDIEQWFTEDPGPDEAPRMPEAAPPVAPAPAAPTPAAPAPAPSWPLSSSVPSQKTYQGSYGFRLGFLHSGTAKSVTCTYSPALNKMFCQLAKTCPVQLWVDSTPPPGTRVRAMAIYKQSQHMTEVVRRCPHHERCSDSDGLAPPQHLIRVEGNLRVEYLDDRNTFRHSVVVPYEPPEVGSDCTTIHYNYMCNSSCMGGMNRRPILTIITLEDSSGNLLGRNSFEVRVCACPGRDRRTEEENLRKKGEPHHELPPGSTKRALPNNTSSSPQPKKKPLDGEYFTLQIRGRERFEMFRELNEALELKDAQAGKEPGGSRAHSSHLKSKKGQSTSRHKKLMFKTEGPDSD

O=C(/C=C/c1ccc(O)cc1)OCC1=CC2OC(=O)C3=CO[C@@H](O[C@@H]4O[C@H](CO)[C@@H](O)[C@H](O)[C@H]4O)[C@H]1[C@@H]32 (some centres undefined)
inactive: activation [1] 0% | Potency [2] | Potency [3]

C=C1C[C@]23C[C@H]1CC[C@H]2[C@@]12C=C[C@H](O)[C@@](C)(C(=O)O1)[C@H]2[C@@H]3C(=O)O
inactive: activation [1] -28.2% | Potency [2] | Potency [3]

O=C(Cc1ccc(-c2ccccc2)cc1)NC1CCC1
inactive: activation [1] -1% | Potency [2] | Potency [3]

CC(=O)O[C@H]1C[C@H](OC(C)=O)[C@]2(C)[C@H](CC[C@@]34O[C@@H]3C3=C(C)C(=O)O[C@@H]3C[C@H]42)C1(C)C
inactive: activation [1] 4.46% | Potency [2] | Potency [3]

Cc1cc(Cn2cnc3c2CC(C(=O)O)N(C(=O)C(c2ccccc2)c2ccccc2)C3)ccc1N(C)C (centres undefined)
inactive: activation [1] -7.64% | Potency [2] | Potency [3]

OC[C@@]1(O)CO[C@H](OC[C@H]2O[C@@H](OC(CCCCc3ccc(O)cc3)CCc3ccc(O)cc3)[C@H](O)[C@@H](O)[C@@H]2O)[C@@H]1O (some centres undefined)
inactive: activation [1] -1.53% | Potency [2] | Potency [3]

CC1OC(OC2C(OC(=O)[C@]34CCC(C)(C)C[C@H]3C3=CCC5[C@@]6(C)CC[C@H](OC7OC(C(=O)O)C(O)C(O)C7O)C(C)(C)C6CC[C@@]5(C)[C@]3(C)CC4O)OC(CO)C2O)C(O)C(O)C1OC1OCC(O)C(O)C1O (some centres undefined)
inactive: activation [1] -3.82% | Potency [2] | Potency [3]

C=CC(C)(O)CC/C=C(/C)COC(=O)C(C)C1CCC(C)(C=C)O1 (centres undefined)
inactive: activation [1] 5.36% | Potency [2] | Potency [3]
